The values that follow come from PubChem BioAssay AID2216 (Broad Institute, 2009).

Screen size: about 300,000 compounds; about 3,300 (1.1%) were called active. Not shown: some 6% with an inconclusive outcome. The list comes from a sample in which actives are over-represented; it also holds similar structures and randomly drawn compounds. Unmarked numbers belong to inactive results.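 The calls were made as follows: active = more than half of the replicate wells show a fall in the fluorescence ratio signal beyond about 16% (limit read from the data, passing the limit was not always enough); inconclusive = exactly half of the replicate wells pass the set limit; inactive = fewer than half of replicates pass the limit.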

This experiment has as its system Ran GTPase (GTP-bound) - importin-beta complex. The experiment can be described thus: inhibitors of RanGTP-importin-beta interaction, primary screen, biochemical, FRET, CFP-Ran, YFP-importin-beta, homogeneous (AID 2216).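 Also: 0% = DMSO wells and 100% = Ran loaded with GDP instead of GTP.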 Conditions: cell-free CFP-Ran/YFP-importin-beta FRET ratio; active compounds read high; concentration not given here.
As for `Cc1ccc(C(=O)NCCN2CCOCC2)cc1C`, the inhibition is -1.81%.
The result for `COc1cccc(OC)c1C(=O)Nc1sc2c(c1C(N)=O)CCCC2` reads 3.19%; that for `Cc1cccn2c(=O)c3cc(C#N)c(=NC(=O)c4cccnc4)n(CC4CCCO4)c3nc12` (stereo not drawn), 154% (active); that for `CCN(CC)c1ccc(NC(=O)c2ccc(=O)[nH]c2)cc1S(=O)(=O)Nc1ccc(OC)cc1`, -0.956%.
For the compound `COc1cc(C2C(C#N)=C(N)Oc3n[nH]c(-c4ccccn4)c32)cc(OC)c1OC` (stereo not drawn), the inhibition is -0.727%.
With `O=C1C=C(c2ccccc2)CCC1` the figure was 3.08%.
For `CC(C)(C)OC(=O)NNc1c2ccccc2nc2ccccc12`, the inhibition is 45.2% (active).
The result for `CC(=O)c1c(-c2ccccc2)c2ccccc2[nH]c1=O` reads -2.98%; that for `OCCNCCOc1ccc(Cl)c(Cl)c1`, -2.77%; that for `O=C(Oc1ccc(-c2nnco2)cc1)c1ccc(F)c(S(=O)(=O)N2CCOCC2)c1`, 1.51%.
Take `COc1ccc(-n2nnnc2CNC(=O)c2ccc3ccccc3c2)cc1`: the inhibition is 3.81%.
The result for `Cc1ccc(-c2nc3ccccc3[nH]c2=O)cc1` reads 3.42%; that for `COc1ccc(-c2cc3ccc(OCc4nn[nH]n4)cc3oc2=O)cc1`, -0.255%.
For the compound `Cc1cccc(NC(=O)N2CCCCCC2)c1C`, the inhibition was 2.28%.
The result for `O=C(CSc1nc(=O)n2ccccc2n1)Nc1ccc2c(c1)OCCO2` reads 0.244%; that for `COc1ccccc1NS(=O)(=O)c1ccc(C(=O)N2CCN(c3ccccc3O)CC2)cc1`, 1.18%; that for `COc1ccccc1C(=O)NC(CCSC)C(=O)N1CCN(C/C=C/c2ccccc2)CC1` (stereo not drawn), 0.266%.
With `O=C(CCl)NNc1nc(-c2ccccc2)c2cc(Cl)ccc2n1` the figure was -0.54%; with `COc1ccc(/C=N/Nc2cc(N3CCOCC3)nc(C)n2)c(OC)c1`, -3.31%; with `COc1ccc(C(=O)Cc2cnn(-c3ccccc3)c2)c(O)c1`, 17.5% (active).
With `Cc1ccc(-n2ncc3c(=O)n(-c4ccc(C)c(C)c4)c(-c4ccco4)nc32)cc1` the figure was -0.295%; with `O=S(=O)(c1cccc(Cn2nnc(-c3ccc(F)cc3)n2)c1)N1CCOCC1`, 5.68%; with `O=C(CSc1n[nH]c(-c2cccs2)n1)N1CCCCC1`, -0.392%.
Turning to `COc1ccc(C(=O)Nc2cccc(NC(=O)c3ccc(OC)cc3OC)n2)c(OC)c1`, the inhibition is 3.03%.
The result for `Cc1cc(O)cc(O)c1C(=O)Cc1cnn(-c2ccccc2)c1` reads 0.165%.
Consider `N#C/C(=C\c1ccc(-c2cccc([N+](=O)[O-])c2)o1)C(=O)NCCN1CCOCC1`, for which the inhibition is 2.98%.
With `O=C(CSc1ccccn1)N1CCN(S(=O)(=O)c2ccc(Cl)cc2)CC1`, the inhibition is -1.48%.
The result for `O=C(Nc1ccc2nc3n(c(=O)c2c1)CCCCC3)c1ccccc1Cl` reads -0.768%.
Turning to `N#CC1=C(N)C(C#N)(C#N)[C@H](c2ccsc2)[C@H]2COCC=C12`, the inhibition is -27%.
The result for `Oc1ccc(CN2CCN(c3ncccn3)CC2)cc1` reads -6.09%; that for `COc1ccc(-c2cc(C(=O)N(C)CC(=O)Nc3ccccc3Cl)c3ccccc3n2)cc1OC`, 0.526%; that for `Cc1ccnc(NC(=O)c2ccco2)n1`, -1.58%.
The result for `CC(=O)c1ccc(-c2ccc(Cn3c(C)nc4cc(N)c(C)nc43)cc2)cc1` reads 27.1% (active); that for `CC(C)Oc1ccc(S(=O)(=O)N2CCOCC2)cc1NC(=O)C1CSC2(C)CCC(=O)N12` (stereo not drawn), -2.87%.
The result for `O=C(COc1cccc2c1CCNC2=O)NC1CCCCC1` reads -2.21%; that for `COc1cc(SC)ccc1C(=O)Nc1cc(C)ccn1`, -5.84%; that for `COc1ccc(N=Nc2ccc(O)c(P(=O)(c3ccccc3)c3ccccc3)c2)cc1`, -0.168%.
Consider `CCCNS(=O)(=O)c1ccc2c(c1)CCCN2C(C)=O`, for which the inhibition is 23.9% (active).
On to `OCc1ccc(-c2ccccc2)c(-c2ccccc2)c1`, for which the inhibition was 3.41%.
As for `COc1ccc(NC(=O)CN(C)C(=O)Cc2coc3cc(C)c(C)cc23)cc1`, the inhibition is 0.0585%.
On to `Cc1ccc(-n2nc3cc(Cl)c(NC(=O)c4ccco4)cc3n2)cc1`, for which the inhibition was -2.85%.
Take `COc1ccc(C(CNC(=O)c2ccc(S(=O)(=O)Nc3ccccc3C)cc2)N2CCOCC2)cc1` (stereo not drawn): the inhibition was 0.862%.
With `Cn1c(SCC(=O)c2ccccc2)ncc(C(=O)Nc2ccc(F)cc2)c1=O` the figure was 0.558%; with `OCCNCc1cccc(OCc2ccccc2Cl)c1`, 17.6% (active).
The result for `CCN1C(=O)[C@@H]2[C@@H](c3ccc(-c4cccc(Cl)c4)cc3)N3CCC[C@@]3(C(=O)OC)[C@@H]2C1=O` reads 0.656%; that for `COc1ccc(C2/C(=C(/O)c3ccc(OC(C)C)cc3)C(=O)C(=O)N2CCCN2CCOCC2)cc1` (stereo not drawn), -1.52%; that for `Cc1cc(Cl)c2oc(C(=O)N(C)C(C)c3ccccn3)c(C)c2c1` (stereo not drawn), 1.52%.
The result for `CCCC[C@@H]1CN=C(N)N1CCCC` reads 5.62%; that for `O=C(NNc1c2ccccc2nc2ccccc12)c1cc2ccccc2cc1O`, 46.1% (active).
In the case of `O=C(NCCc1c[nH]c2ccccc12)C(=O)NCC1CCCO1` (stereo not drawn), the inhibition was 0.222%.
Regarding `CN(CC(=O)NCc1cccnc1)S(=O)(=O)c1cc(Cl)ccc1Cl`, the inhibition was 4.66%.
With `CCOc1ccc(-c2cc(C(=O)N/N=C/c3ccc(O)cc3)c3ccccc3n2)cc1` the figure was 2.59%; with `N#CCN(C(=O)COC(=O)C1CC2CCCC(C1)C2=O)c1ccccc1` (stereo not drawn), -5.07%; with `CC(=O)NC(CC(=O)Nc1cccc(S(=O)(=O)N2CCCC2)c1)c1ccccc1` (stereo not drawn), 0.238%.
With `Cc1ccc(C(=O)CN2C(=O)NC3(CCc4ccccc43)C2=O)c(C)c1` (stereo not drawn) the figure was -0.128%.
With `Cc1cc(S(=O)(=O)c2cc3ccc(O)c(C)c3oc2=O)ccc1F` the figure was 132% (active); with `O=C(NNC(=O)c1ccc(-c2ccccc2)cc1)Nc1ccccc1`, 2.69%; with `COc1ccc(-n2cnc3cc(NCc4ccco4)ccc32)cc1`, 23% (active).
As to `O=C1N[C@@H](Cc2ccccc2)C(=O)N2[C@@H]3N(S(=O)(=O)c4ccc(F)cc4)c4ccccc4[C@]3(Br)C[C@@H]12`, the inhibition was 5.5%.
With `O=C(N[C@@H](Cc1ccccc1)C(=O)OCc1ccccc1)c1nc[nH]c1C(=O)NC1CCNCC1` the figure was 1.19%.
The result for `CCOC(=O)N1CCN(Cc2nnc(-c3ccccc3Cl)o2)CC1` reads -2.66%.
The result for `N#C/C(=C/c1ccc(N2CCOCC2)o1)C(=O)N1CCOCC1` reads 39.5% (active); that for `Cc1cc(/C=N/Nc2ccc([N+](=O)[O-])cn2)c(C)n1-c1cccc(C(=O)O)c1`, -1.11%.
On to `Cc1cc(C)cc(NS(=O)(=O)c2ccc(Oc3ncc(C(F)(F)F)cc3Cl)cc2)c1`, for which the inhibition was 1.58%.
As for `CCOc1ccc(N=Cc2c(O)n(-c3cccc(C)n3)c(=O)c3ccccc23)cc1`, the inhibition is 22.9% (active).
Turning to `CC1(C)CC(=O)NC=C(c2ccccc2)C1`, the inhibition is 25.4% (active).
Consider `O=C1c2ccccc2S(=O)(=O)N1CC(O)Cn1c2ccccc2c2ccccc21` (stereo not drawn), for which the inhibition was 3.48%.
In the case of `COc1ccc(OC)c2sc(NC(=O)C3COc4ccccc4O3)nc12` (stereo not drawn), the inhibition is 18.3% (active).
The result for `CC(=O)N1CCc2cc(S(=O)(=O)NC3CCCCC3)ccc21` reads 2.08%.
With `C/C(=N/OC(=O)c1c(-c2c(F)cccc2Cl)noc1C)c1cnccn1`, the inhibition was -0.76%.
For `Cc1cc(C)c2nc(SCCC#N)nc(C)c2c1`, the inhibition was 4.53%.
The result for `Cc1ccc(/C=C(\C#N)C(=O)Nc2cccc3ncccc23)o1` reads 24.4% (active); that for `COc1ccccc1OCC(=O)Nc1ccccc1C(=O)NC1CC1`, -1.85%.
With `Cn1c(=O)c(Sc2ccc(Cl)cc2)c(O)c2ccccc21` the figure was -0.611%.
With `COc1ccc(C(CNC(=O)c2cccc(S(=O)(=O)Nc3ccccc3Cl)c2)N2CCOCC2)cc1` (stereo not drawn) the figure was 10.7%; with `CC(=O)c1ccc(NC(=O)CSC(=S)N2CCCC2)cc1`, -0.968%.
`CCN(CC(=O)Nc1c(F)cccc1F)C(=O)C1CCC1`: the inhibition was 0.154%.
With `COc1ccc(C)cc1NC(=O)CSc1nc(SC)ns1` the figure was 2.19%; with `Cc1cc2nc3c(=O)n(Cc4ccccc4)c(=O)[nH]c3nc2cc1N`, -261%; with `CC(Sc1nnc2c(n1)C1CCC2(C)C1(C)C)C(=O)Nc1ccccc1` (stereo not drawn), 27% (active).
The result for `CCC1CCCCN1CCNS(=O)(=O)c1ccc2c(c1)CCN2C(C)=O` (stereo not drawn) reads -5.25%; that for `COc1ccc(C2C(C#N)=C(N)Oc3cc(N)ccc32)cc1OC` (stereo not drawn), 70.8% (active).
As to `COc1ccc2[nH]cc(/C=C(/C#N)S(=O)(=O)c3ccccc3)c2c1`, the inhibition was -20.9%.
With `O=C(Nc1cc(S(=O)(=O)N2CCOCC2)ccc1OCC(F)(F)F)c1ccc(N2CCCC2=O)cc1` the figure was 5.96%; with `COc1cc2c(cc1O)[C@H](Cc1ccc(Oc3cc(C[C@@H]4NCCc5cc(OC)c(O)cc54)ccc3O)cc1)NCC2`, -9.25%.
`CC(C)Cn1c(N)c(C(=O)NCc2cccs2)c2nc3ccccc3nc21`: the inhibition was 73.8% (active).
Regarding `COc1cccc(C(=O)NNC(=O)c2cccc(F)c2)c1`, the inhibition is -3.67%.
The result for `COc1ccccc1CNC(=O)CSc1nc(=O)n(Cc2ccncc2)c2c1CCC2` reads -4.86%.

The term inhibition denotes the drop in the measured response relative to a control, in per cent.
